# Unmarked numbers belong to inactive results. Activity calls are given as the source filed them.
# Test: fission yeast growth modulation, primary screen, strain 972, OD600, 24 h, no modulator (AID 1090);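 also: basal condition with compound alone and no growth modifier present; test concentration not given here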
# Details: S. pombe 972 growth, higher = more signal, called active from +8 up or from −8 down
row,Structure (SMILES),z-score
1,CCCCCCc1nc(CCCc2cc3c(c(CCCCCC)n2)[Si](C(C)C)(C(C)C)OC3)cc2c1[Si](C(C)C)(C(C)C)OC2,-2.38
2,COc1cccc(C(=O)O[C@H]2CC[C@]3(C)C4=C(CCC3C2(C)C)[C@]2(C)CC[C@H]([C@H](C)CCCC(C)C)[C@@]2(C)CC4)c1 (stereo not given in full),-1.08
3,O=C1N(CCS(=O)(=O)c2ccccc2)Cc2ccccc2C[C@]12N=C(c1ccc(OCCCO)cc1)O[C@@H]2c1ccccc1,1.2
4,O=C1C2C=CC(C(O)c3cccs3)N(Nc3ccccc3F)C2C(=O)N1c1ccccc1 (stereo not given),0.915
5,COc1ccc(NN2C(C(O)c3ccc(OC)c(OCc4ccccc4)c3)C=CC3C(=O)N(C4CCCCC4)C(=O)C32)cc1 (stereo not given),0.225
6,CCOc1cc(C(O)C2C=CC3C(=O)N(c4ccccc4)C(=O)C3N2Nc2ccc([N+](=O)[O-])cc2)ccc1O (stereo not given),0.442
7,COCCOC(=O)N1C(=O)[C@@]2(c3cc(C#CCNC(N)=O)ccc31)[C@H](C(=O)N1CCN(c3ncccn3)CC1)[C@H]1C(=O)O[C@H](c3ccccc3)[C@H](c3ccccc3)N1[C@@H]2c1ccccc1OCCO,1.71
8,C=CC[C@]1(C(=O)N2CCOCC2)N=C(c2ccc(OCCCO)cc2)O[C@H]1c1ccccc1,-2.42
9,CCOC(=O)C1=CC[C@@H](c2ccccc2)N(S(=O)(=O)c2ccc(C)cc2)[C@H]1C(=O)OCC,0.572
10,CC=CC(O)C1C=CC2C(=O)N(c3ccccc3)C(=O)C2N1Nc1ccc(C(C)C)cc1 (stereo not given),0.877
11,O=C1OCCC=C[C@H]2OC34C=CCN(c5ccc6ccccc6c5)C(=O)[C@H]3N(CCCCCO)C(=O)[C@@H]4C12 (stereo not given in full),-1.64
12,CCOC(=O)C[C@H]1[C@H](OC(=O)c2ccc(C(=O)c3ccccc3)cc2)[C@@H](NC(=O)C2CCCCC2)c2cc(OCCCO)ccc2N1C(=O)c1ccccc1,0.358
13,[N-]=[N+]=Nc1ccccc1[C@@H]1OC(c2ccc(OCCCO)cc2)=N[C@]1(CCS(=O)(=O)c1ccccc1)C(=O)N1CCOCC1,1.91
14,NC(=O)NCC#Cc1ccc2c(c1)[C@]1(C(=O)N2)[C@H](C(=O)N2CCCCCCC2)[C@H]2C(=O)O[C@H](c3ccccc3)[C@H](c3ccccc3)N2[C@@H]1c1ccc(OCCO)cc1,0.562
15,O=C(NCc1ccccc1)[C@]1(CCS(=O)(=O)c2ccccc2)N=C(c2ccc(OCCCO)cc2)O[C@@H]1c1ccccc1,0.194
16,C=C(C(=O)CC[C@H](OC(C)=O)c1ccc(OCCO)cc1)C(C)C,-20.5 (active)
17,CCCCCN1CC=CC23O[C@@H]4/C=C\CCC(C)OC(=O)C4[C@H]2C(=O)N(CCCCCO)[C@@H]3C1=O (stereo not given in full),-0.773
18,O=C1[C@]2(CO)C=C(Br)[C@@H](C[C@@H]2c2ccccc2)[C@@]12CO2,-3.06

row,Structure (SMILES),z-score
1,CC(C)C(O)C1C=CC2C(=O)N(c3ccccc3)C(=O)C2N1Nc1ccc(C#N)cc1 (stereo not given),0.349
2,O=C(CS)NCCCCCCNC(=O)[C@H]1C[C@H]2C(=O)N3CCC[C@H]3C(=O)N2[C@H]1c1cccc(OCCO)c1,-0.26
3,COCC(=C=CC[C@H](O)c1ccc(OCCO)cc1)C[C@H](O)c1cc(Cl)cc(Cl)c1O,-20.5 (active)
4,CN1CCC(CCCO)=CC1c1ccc(CN2CCCC2)cc1 (stereo not given),-2.41
5,COCCOC(=O)N1C(=O)[C@@]2(c3cc(C#CCC(C(=O)OC)C(=O)OC)ccc31)[C@H](c1ccccc1OCCO)N1[C@H](c3ccccc3)[C@H](c3ccccc3)OC(=O)[C@H]1[C@@H]2C(=O)N1CCc2cc(OC)c(OC)cc2C1,0.979
6,COc1ccc(CCNC(=O)[C@@]2(c3ccc([N+](=O)[O-])cc3)CC(=O)N(CC34CC5CC(CC(C5)C3)C4)[C@@H]2c2ccc(CO)cc2)cc1,-0.063
7,Cc1ccccc1C(O)C1C=CC2C(=O)N(C)C(=O)C2N1Nc1ccccc1 (stereo not given),-0.885
8,O=C1c2ccccc2[C@@]2(Cc3ccccc3N(Cc3ccccc3)C2=O)[C@H](c2ccc(CO)cc2)N1C1CCCCC1,1.1
9,O=C1O[C@H](c2ccccc2)[C@H](c2ccccc2)N2[C@H]1[C@@H](C(=O)Nc1nc3ccccc3s1)[C@]1(C(=O)Nc3ccccc31)[C@H]2c1ccc(O)cc1,-0.0898
10,C=C[C@@H](COC(C)=O)N(Cc1ccc([N+](=O)[O-])cc1)S(=O)(=O)c1ccc(Br)cc1,-1.26
11,CC(C)N1C(=O)c2ccccc2[C@@H](C(=O)NCCCN(C)C)[C@@H]1c1ccc(CO)cc1,-0.672
12,CC(C)c1ccc(NN2C(C(O)c3cccc(O)c3)C=CC3C(=O)N(c4ccccc4)C(=O)C32)cc1 (stereo not given),-0.653
13,CCOC(=O)C[C@H]1[C@H](OC(=O)Cc2ccc3c(c2)OCO3)[C@@H](NC(=O)C2CCCCC2)c2cc(OCCCO)ccc2N1C(=O)Cc1ccc(OC)cc1,-0.38
14,COCCOC(=O)N1C(=O)[C@@]2(c3cc(C#CCC(C(=O)OC)C(=O)OC)ccc31)[C@H](C(=O)N1CCN(c3ncccn3)CC1)[C@H]1C(=O)O[C@H](c3ccccc3)[C@H](c3ccccc3)N1[C@@H]2c1ccc(OCCO)cc1,0.196
15,COc1ccc(C#Cc2ccc3c(c2)[C@]2(C(=O)N3)[C@H](c3ccc(O)cc3)N3[C@H](c4ccccc4)[C@H](c4ccccc4)OC(=O)[C@H]3[C@@H]2C(=O)N2CCCCCCC2)cc1,-0.0733
16,O=C1OCC=C[C@H]2OC34C=CCN(c5ccc(Cl)cc5)C(=O)[C@H]3N(CCCCCCO)C(=O)[C@@H]4[C@@H]12 (stereo not given in full),-1.63
17,O=C1O[C@H](c2ccccc2)[C@H](c2ccccc2)N2[C@H]1[C@@H](C(=O)N1CCN(c3ncccn3)CC1)[C@]1(C(=O)Nc3ccccc31)[C@H]2c1ccc(OCCO)cc1,0.573

# From PubChem BioAssay
